Bioassay records: PubChem, The Scripps Research Institute Molecular Screening Center
PP5 primary – PP5 (human) phosphatase inhibition. inhibition, % at 6.7 µM. 0.18% of 320,000 active. purified PP5c, OMFP substrate fluorescence. P53041. AID 1987;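 active means inhibition above the campaign's mean inhibition across all tested compounds plus 3 SD, cut at about 9.5% in these data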;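 further: 0% = DMSO only and 100% = 100 µM cantharidin control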
PAFAH2 FP inh – inhibitors of human PAFAH2; Q99487; recombinant PAFAH2, FP-rhodamine activity probe, fluorescence polarization; inhibition, % at 3.39 µM; 0.99% of 340,000 active;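 active means inhibition above the mean over all tested compounds plus 3 SD, cut at about 30% in these data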;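 further: inhibitors block probe labeling of enzyme so polarization drops; 0% = enzyme with DMSO and 100% = wells lacking PAFAH2 protein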
pPAFAH FP inh – inhibitors of human plasma PAF acetylhydrolase (pPAFAH); AID 463082; recombinant pPAFAH, FP-rhodamine probe fluorescence polarization; inhibition, % at 3.39 µM; Q13093; 1.5% of 330,000 active;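 active means inhibition above the mean inhibition across the screen plus 3 SD, cut at about 25% in these data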;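 further: inhibitors block binding of the rhodamine activity-based probe so polarization drops; 0% = enzyme with DMSO and 100% = wells lacking pPAFAH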
PAFAH1B2 FP inh – PAFAH1B2 (human) inhibition | recombinant PAFAH1B2, FP-rhodamine activity probe, fluorescence polarization | inhibition, % at 3.39 µM | 1.2% of 340,000 active | P68402;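 active means inhibition above the mean of all tested compounds plus 3 SD, cut at about 24% in these data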;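 further: 0% = enzyme with DMSO and 100% = wells lacking PAFAH1B2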
Target sequence (P68402 whole entry, looked up): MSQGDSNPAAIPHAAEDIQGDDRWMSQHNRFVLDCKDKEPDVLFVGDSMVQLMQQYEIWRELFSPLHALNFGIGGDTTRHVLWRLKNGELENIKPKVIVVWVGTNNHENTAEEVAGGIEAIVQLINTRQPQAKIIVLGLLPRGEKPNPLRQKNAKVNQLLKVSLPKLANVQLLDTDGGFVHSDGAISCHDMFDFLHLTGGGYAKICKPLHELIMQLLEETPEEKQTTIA
PP1 counter – blocks human PP1-alpha phosphatase, a PP5 counter-screen | purified PP1alpha, OMFP fluorescence | inhibition, % at 6.7 µM | 0.9% of 320,000 active;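 active means inhibition above the mean inhibition of all tested compounds plus 3 SD, computed separately for each screening campaign, cut at about 15% in these data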
Target sequence (P62136 whole entry, looked up): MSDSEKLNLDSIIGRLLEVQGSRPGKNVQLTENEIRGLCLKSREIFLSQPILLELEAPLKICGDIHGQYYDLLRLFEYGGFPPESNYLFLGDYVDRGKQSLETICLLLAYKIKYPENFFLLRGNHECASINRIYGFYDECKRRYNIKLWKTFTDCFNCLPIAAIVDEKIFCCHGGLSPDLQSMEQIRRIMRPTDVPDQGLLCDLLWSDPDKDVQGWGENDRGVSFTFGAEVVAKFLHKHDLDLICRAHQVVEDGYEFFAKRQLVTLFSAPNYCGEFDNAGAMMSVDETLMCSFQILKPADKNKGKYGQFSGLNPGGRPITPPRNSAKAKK
PAFAH1B3 inh – PAFAH1B3 (human) inhibition. recombinant PAFAH1B3, FP-rhodamine probe, fluorescence polarization. 0.28% of 340,000 active. AID 492972. inhibition, % at 3.39 µM;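 active means inhibition above the screen-wide average of all tested compounds plus 3 SD, cut at about 25% in these data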;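 further: 0% = enzyme with DMSO only and 100% = wells lacking PAFAH1B3 protein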
Starred values were filed as active, the others as inactive; . = not tested or not shown; ! = a repeat was not active. Sampled rows, rich in hits. Any-hit rate of the full collection: about 3.4%.

SMILES	PP5 primary	PAFAH2 FP inh	pPAFAH FP inh	PAFAH1B2 FP inh	PP1 counter	PAFAH1B3 inh
Cc1ccc(Cn2c(=N)c(C(=O)NCc3ccco3)cc3c(=O)n4ccccc4nc32)cc1	5	4	16	-11	16*	-1
C/C(N)=C(/C#N)C(=O)COC(=O)CCSc1ccccc1	1	12	8	27*!	1	2
Cc1ccc(NC(=O)Cc2nc(COC(=O)c3c(F)cccc3Cl)cs2)cc1	.	20	19	1	.	8
COC(=O)c1ccc(NC(=O)CNc2ccccc2)cc1	-1	-4	10	2	0	3
O=C1CC(c2ccc(Cl)cc2)c2c(O)cc(O)cc2O1 (configuration not stated)	3	4	2	6	-1	2
Oc1ccc(N2CCN(C(=S)NCCc3ccccc3)CC2)cc1	3	-1	29*	1	1	7
CCc1ccc(C(=O)/C=C2\Sc3ccccc3NC2=O)cc1	3	36*	17	4	-1	5
Cc1cccc(NC(=S)N/N=C/c2cccc(O)c2)c1C	-1	0	2	0	-2	6
O=c1c(-c2ccc(Br)cc2)coc2c(CN3CCCCC3)c(O)ccc12	.	-17	.	-1	.	3
C[C@H](NC(=O)OCc1ccccc1)C(=O)N[C@@H](Cc1c[nH]c2ccccc12)C(=O)O	3	2	0	25*	2	0
Cc1cccc(CC(=O)Nc2ccc(C(=O)N3CCCCC3)cc2)c1	1	5	4	0	0	5
O=C(Oc1cc2oc(=O)cc(-c3ccccc3)c2cc1Cl)C1CCCCC1	2	-1	4	47*	-1	5
O=C(Cc1cccc2ccccc12)Nc1ccc(-c2cc3ccccc3oc2=O)cc1	0	-17	-4	-2	17*	-5
Nc1n[nH]c2c1C1(CCCCC1)Cc1ccccc1-2	2	1	-1	32*	1	7
O=[N+]([O-])c1ccc(COc2cccc(CN3CCCCC3)c2)cc1	.	-6	.	6	.	12
CCOC(=O)[C@@H]1[C@H]2COc3cc(OC)ccc3[C@@H]2N2C(=O)N(c3ccccc3)C(=O)[C@@]12C	.	-1	5	-2	.	8
CC(C)C[C@H](NC(=O)c1nc[nH]c1C(=O)N[C@@H](CC(C)C)C(=O)OCc1ccccc1)C(=O)OCc1ccccc1	4	-9	7	-4	10	-2
COc1ccc(C2(OC)Oc3cc(OC)ccc3C(=O)C2(O)OC)cc1 (configuration not stated)	.	0	.	7	.	11
Cc1ccc(-c2nc(C(=O)NCCCN3CCOCC3)cc3c2[nH]c2ccccc23)cc1	8	-6	-7	3	15*	-1
COc1ccc(S(=O)(=O)Nc2cccc3c2O[C@H](CN(C)Cc2ccc(Oc4ccccc4)cc2)[C@@H](C)CN([C@H](C)CO)C3=O)cc1	.	6	26*	-2	.	4
O=C(CN1CCN(S(=O)(=O)c2ccc(Cl)cc2)CC1)Nc1ccc(F)cc1F	5	-2	1	28*	-2	6
O=C(NC(=S)Nc1ccccc1Br)c1ccc2c(c1)OCO2	2	5	2	-3	2	9
COc1ccc(CC(=O)Nc2ccc(-c3nc4cc(C)ccc4o3)c(O)c2)cc1OC	2	4	5	-5	16*	-9
O=C1NCCOC(=O)[C@@H](Cc2ccc(F)cc2)C/C=C\C[C@@H]1CC(=O)N(CCO)Cc1ccccc1	.	-1	4	26*	.	1
COC(=O)c1ccccc1NC(=O)NCc1ccncc1	3	2	-2	4	-1	9
SMILES	PP5 primary	PAFAH2 FP inh	pPAFAH FP inh	PAFAH1B2 FP inh	PP1 counter	PAFAH1B3 inh
CCc1cc(-c2n[nH]c(C)c2Oc2ccc(C(C)C)cc2)c(O)cc1O	8	7	31*	5	-5	13
Cc1ccc(NS(=O)(=O)c2ccc(C(=O)N3CCC3)cc2)cc1	-1	2	28*	-1	-6	0
O=C1/C(=C/c2ccc(N3CCOCC3)o2)SC(=Nc2ccccc2)N1CCc1c[nH]c2ccccc12	5	-13	6	7	34*	4
Cc1c(Cl)cnc(NC(=O)COC(=O)c2ccc([N+](=O)[O-])s2)c1Cl	3	47*	20	16	6	33*
Cc1ccc(C2CC(=O)Oc3cc(O)ccc32)cc1 (configuration not stated)	1	26	17	24*	-3	34*
CC(C)CC1NC(=O)N(CC(=O)Nc2cc(F)ccc2F)C1=O (configuration not stated)	1	1	1	4	-1	2
Cc1ccc(C)c(S(=O)(=O)/N=C2\C=C(NS(=O)(=O)c3ccccc3)C(=O)c3ccccc32)c1	3	17	17	6	1	25
COCCNC(=O)C(c1ccc(C)cc1)N(C(=O)CCC(=O)Nc1ccccn1)c1ccccc1C (configuration not stated)	1	8	4	6	4	8
Cc1nn(CC(C)C(=O)N2CCN(S(=O)(=O)c3ccc(Cl)cc3)CC2)c(C)c1C (configuration not stated)	0	3	-5	26*	-1	-2
Cc1ccc(NC(=O)CN2C(=O)C(=O)N(C3CCCC3)C2=O)c(Cl)c1	0	-12	-1	-3	-1	-4
CCOP(=O)(OCC)c1ccc2c(c1)C(=O)c1ccccc1CC2	0	0	0	1	-2	-6
CCOc1ccc(NC(=O)Nc2cc(C(=O)O)ccc2N2CC3CC(C2)c2cccc(=O)n2C3)cc1 (configuration not stated)	1	-1	30*	3	-1	-4
O=C(CCNS(=O)(=O)c1ccc(Br)cc1)NCc1ccco1	1	2	1	10	-5	-1
COc1ccc(C(=O)N2CCCN(C)CC2)cc1S(=O)(=O)N(C)Cc1ccccc1	-3	-1	3	-3	-1	0
O=C(NCc1ccco1)c1cc2c(s1)CSC2	3	.	28*	.	9	.
N#C/C(=C\c1ccc(-c2ccccc2[N+](=O)[O-])o1)C(=O)Nc1nc(-c2cccs2)cs1	2	22	30*	4	16*	16
CC(C)Cc1nnc(NC(=O)CCC(=O)N2CCN(Cc3ccc(Cl)cc3)CC2)s1	1	6	4	4	0	3
CC1(C)Cc2c(cnn2-c2ccc(F)cc2)C(NC(=O)CCN2CCCCC2=O)C1 (configuration not stated)	.	1	.	-1	.	-1
O=C(O)c1cc(NC(=O)c2ccc(Br)cc2)cc(NC(=O)c2ccc(Br)cc2)c1	2	-10	-15	30*	7	-4
